From PubChem BioAssay (Tox21)
Inconclusive results are not listed. Where a call stands in place of a potency, no number is given. A number with no mark means an inactive call. Activity calls are given as the source filed them. The call rests on the fitted dose curve; in most records, active means well fitted curve in the direction sought with a large enough effect in the repeat runs; inconclusive means weak or mixed curves; inactive means no such curve, though single readings can be large; an effect the other way counts as inactive or inconclusive.

test system: not listed separately; assay: qHTS assay to identify aromatase inhibitors - cell viability counter screen (AID 743084); details: MCF-7 aro ERE viability, CellTiter-Fluor, 24 h; series mostly up to 70.3 µM;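 further: cells stimulated with testosterone during compound exposure; nearly all actives have a fitted effect of over 55% in size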
Potency means the concentration at half of the fitted maximal effect.

SMILES | Potency | activity change, negative = cytotoxicity
CC(=O)OCC(=O)[C@@]1(O)CC[C@H]2[C@@H]3CCC4=CC(=O)C=C[C@]4(C)[C@@]3(F)[C@@H](O)C[C@@]21C | inactive | 
CC1(C)C(=O)NC(=O)N1CO | inactive | 
O=C(OCCOCCOCCOC(=O)c1ccccc1)c1ccccc1 | inactive | 
NC(=O)c1ccccc1 | inactive | 
CC(COc1ccccc1)NC(C)C(O)c1ccc(O)cc1 (stereo not drawn) | inactive | 
O=[N+]([O-])c1ccc(Cl)cc1Cl | inactive | 
C=CC(=O)NC(C)(C)C | inactive | 
CCCC1CCOC(C)S1 (stereo not drawn) | inactive | 
CCCCCCCCCCCCCCCCC(=O)O | inactive | 
CCCCCCCCS | inactive | 
C=C(C)C(=O)OCCCCCCCCCCOC(=O)C(=C)C | inactive | 
CCCCCCCCCCCCCCCCCCCl |  | 0.528% [at 8.47 µM]
CCCC(=O)OCc1ccccc1 | inactive | 
CC1=CC(=C(c2ccc(N)cc2)c2ccc(N)cc2)C=CC1=N | 11.9 µM (active) | 
C[C@@H](O)[C@H]1C(=O)N2C(C(=O)O)=C(S[C@@H]3CN[C@H](CNS(N)(=O)=O)C3)[C@H](C)[C@H]12 | inactive | 
Nc1cccc2c(=O)[nH][nH]c(=O)c12 | inactive | 
CCCc1ccc(OC)cc1 | inactive | 
FC1(F)C(F)(F)C(F)(F)C2(F)C(F)(C1(F)F)C(F)(F)C(F)(F)C1(F)C(F)(F)C(F)(F)C(F)(F)C(F)(F)C12F (stereo not drawn) | inactive | 
O=C1CCCN1CCO | inactive | 
COC(=O)c1cc(Cl)ccc1[N+](=O)[O-] | inactive | 

SMILES | Potency | activity change, negative = cytotoxicity
OCCOc1cccc(OCCO)c1 | inactive | 
O=C(O)c1ccc2cc(O)ccc2c1 | inactive | 
C=CC(=O)OCCCCCCCCCC | inactive | 
CCCOC(C)=O | inactive | 
CC(Cc1ccccc1)(NC(=O)CN)c1ccccc1 (stereo not drawn) | inactive | 
CCOC(OCC)OCC | inactive | 
C[Si](C)(C)O[Si](C)(C)O[Si](C)(C)C | inactive | 
CCCCCCCCCCCC(=O)OCC | inactive | 
CC(C)Cc1nccs1 | inactive | 
O=C(c1ccc(Cl)cc1)c1ccc(Cl)cc1 | inactive | 
CCCCCCCCCCCCN1CCOCC1 | inactive | 
O=Cc1ccc([N+](=O)[O-])cc1 | inactive | 
CC1=C(C)C(=O)C(CCCCC#CCCCC#CCO)=C(C)C1=O | inactive | 
O=C1OC(=O)C2CC=CCC12 (stereo not drawn) | inactive | 
N#Cc1ccc(CC(=O)c2cccc(C(F)(F)F)c2)cc1 | inactive | 
N#C[C@@H]1CC(F)(F)CN1C(=O)CNC1CC2CCC(C1)N2c1ncccn1 (stereo partly drawn) | inactive | 
O=[N+]([O-])c1cccc(I)c1 | inactive | 
C=C[Si]1(C)O[Si](C)(C=C)O[Si](C)(C=C)O[Si](C)(C=C)O1 (stereo not drawn) | inactive | 
OCCCO | inactive | 

molecular target: Aryl hydrocarbon receptor (Homo sapiens) (UniProt P35869); assay: qHTS assay to identify small molecule that activate the aryl hydrocarbon receptor (AhR) signaling pathway (AID 743085); details: HepG2 AhR-luc (HG2L7.5c1), luciferase, 24 h; series mostly up to 70.3 µM; further: nearly all actives have a fitted effect of over 15% in size;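 on activation: HG2L7.5c1 human HepG2 liver cells with stably integrated DRE-driven firefly reporter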
In short: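 Cell line HG2L7.5c1 (human hepatoma, 20× DRE-luc). Plated, 5 h 37C, compound/DMSO added, 24 h 37C. CellTiter-Fluor 30 min 37C → fluorescence; then ONE-Glo 30 min RT → luminescence.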

Chain of Aryl hydrocarbon receptor (Homo sapiens) (P35869 whole entry, looked up): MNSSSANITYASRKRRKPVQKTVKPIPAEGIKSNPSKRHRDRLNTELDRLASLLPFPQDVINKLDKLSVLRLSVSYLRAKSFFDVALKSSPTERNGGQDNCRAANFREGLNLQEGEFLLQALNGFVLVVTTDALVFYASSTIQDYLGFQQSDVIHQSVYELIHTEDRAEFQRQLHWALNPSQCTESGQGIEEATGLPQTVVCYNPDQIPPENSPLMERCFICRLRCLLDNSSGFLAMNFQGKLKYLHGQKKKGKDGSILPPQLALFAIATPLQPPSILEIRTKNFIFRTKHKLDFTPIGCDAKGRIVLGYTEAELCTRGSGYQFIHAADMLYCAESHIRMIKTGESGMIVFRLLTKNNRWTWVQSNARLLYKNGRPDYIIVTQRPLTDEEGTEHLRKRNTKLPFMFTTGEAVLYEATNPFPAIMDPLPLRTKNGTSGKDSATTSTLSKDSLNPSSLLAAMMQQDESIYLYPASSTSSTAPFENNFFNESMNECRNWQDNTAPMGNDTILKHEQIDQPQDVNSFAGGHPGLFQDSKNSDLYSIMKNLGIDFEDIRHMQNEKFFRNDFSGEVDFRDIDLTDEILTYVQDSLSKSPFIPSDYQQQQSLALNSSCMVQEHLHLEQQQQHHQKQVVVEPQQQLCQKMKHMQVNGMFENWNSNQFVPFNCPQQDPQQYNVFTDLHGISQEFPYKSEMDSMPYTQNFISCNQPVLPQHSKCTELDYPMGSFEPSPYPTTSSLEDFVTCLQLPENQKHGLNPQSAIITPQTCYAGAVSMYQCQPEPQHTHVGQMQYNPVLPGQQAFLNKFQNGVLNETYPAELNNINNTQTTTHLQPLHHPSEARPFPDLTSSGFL

SMILES | Potency | activation
CC(=O)OCC(=O)[C@@]1(O)CC[C@H]2[C@@H]3CCC4=CC(=O)C=C[C@]4(C)[C@@]3(F)[C@@H](O)C[C@@]21C | inactive | 
CC1(C)C(=O)NC(=O)N1CO | inactive | 
O=C(OCCOCCOCCOC(=O)c1ccccc1)c1ccccc1 | inactive | 
NC(=O)c1ccccc1 | inactive | 
CC(COc1ccccc1)NC(C)C(O)c1ccc(O)cc1 (stereo not drawn) | inactive | 
O=[N+]([O-])c1ccc(Cl)cc1Cl | inactive | 
C=CC(=O)NC(C)(C)C | inactive | 
CCCC1CCOC(C)S1 (stereo not drawn) | inactive | 
CCCCCCCCCCCCCCCCC(=O)O | inactive | 
CCCCCCCCS | inactive | 
C=C(C)C(=O)OCCCCCCCCCCOC(=O)C(=C)C | inactive | 
CCCCCCCCCCCCCCCCCCCl |  | -0.694% [at 8.47 µM]
CCCC(=O)OCc1ccccc1 | inactive | 
CC1=CC(=C(c2ccc(N)cc2)c2ccc(N)cc2)C=CC1=N | inactive | 
C[C@@H](O)[C@H]1C(=O)N2C(C(=O)O)=C(S[C@@H]3CN[C@H](CNS(N)(=O)=O)C3)[C@H](C)[C@H]12 | inactive | 
Nc1cccc2c(=O)[nH][nH]c(=O)c12 | inactive | 
CCCc1ccc(OC)cc1 | inactive | 
FC1(F)C(F)(F)C(F)(F)C2(F)C(F)(C1(F)F)C(F)(F)C(F)(F)C1(F)C(F)(F)C(F)(F)C(F)(F)C(F)(F)C12F (stereo not drawn) | inactive | 
O=C1CCCN1CCO | inactive | 
COC(=O)c1cc(Cl)ccc1[N+](=O)[O-] | inactive | 

SMILES | Potency | activation
OCCOc1cccc(OCCO)c1 | inactive | 
O=C(O)c1ccc2cc(O)ccc2c1 | inactive | 
C=CC(=O)OCCCCCCCCCC | inactive | 
CCCOC(C)=O | inactive | 
CC(Cc1ccccc1)(NC(=O)CN)c1ccccc1 (stereo not drawn) | inactive | 
CCOC(OCC)OCC | inactive | 
C[Si](C)(C)O[Si](C)(C)O[Si](C)(C)C | inactive | 
CCCCCCCCCCCC(=O)OCC | inactive | 
CC(C)Cc1nccs1 | inactive | 
O=C(c1ccc(Cl)cc1)c1ccc(Cl)cc1 | inactive | 
CCCCCCCCCCCCN1CCOCC1 | inactive | 
O=Cc1ccc([N+](=O)[O-])cc1 | inactive | 
CC1=C(C)C(=O)C(CCCCC#CCCCC#CCO)=C(C)C1=O | 11.9 µM (active) | 
O=C1OC(=O)C2CC=CCC12 (stereo not drawn) | inactive | 
N#Cc1ccc(CC(=O)c2cccc(C(F)(F)F)c2)cc1 | inactive | 
N#C[C@@H]1CC(F)(F)CN1C(=O)CNC1CC2CCC(C1)N2c1ncccn1 (stereo partly drawn) | inactive | 
O=[N+]([O-])c1cccc(I)c1 | inactive | 
C=C[Si]1(C)O[Si](C)(C=C)O[Si](C)(C=C)O[Si](C)(C=C)O1 (stereo not drawn) | inactive | 
OCCCO | inactive | 
